# Reference: PubChem BioAssay AID1220 (Sanford-Burnham Center for Chemical Genomics, 2008)
# The campaign covered roughly 190,000 compounds. About 1,300 (0.68%) were called active. Shown is part of a subset that was picked to be rich in actives. Unmarked numbers belong to inactive results. Cut-off read from the data, not from the text of the source: active = inhibition above about 50%; inactive = the rest.
# Target: Mannose-6-phosphate isomerase (Homo sapiens) (UniProt P34949)
# Assay: human PMI inhibitors, high substrate, primary screen, biochemical, fluorescence intensity, high mannose 6-phosphate (AID 1220)
# Conditions: recombinant PMI enzyme, coupled fluorescence intensity; at 20 µM; hits give high values
# Mannose-6-phosphate isomerase (Homo sapiens), sequence (P34949 whole entry, looked up): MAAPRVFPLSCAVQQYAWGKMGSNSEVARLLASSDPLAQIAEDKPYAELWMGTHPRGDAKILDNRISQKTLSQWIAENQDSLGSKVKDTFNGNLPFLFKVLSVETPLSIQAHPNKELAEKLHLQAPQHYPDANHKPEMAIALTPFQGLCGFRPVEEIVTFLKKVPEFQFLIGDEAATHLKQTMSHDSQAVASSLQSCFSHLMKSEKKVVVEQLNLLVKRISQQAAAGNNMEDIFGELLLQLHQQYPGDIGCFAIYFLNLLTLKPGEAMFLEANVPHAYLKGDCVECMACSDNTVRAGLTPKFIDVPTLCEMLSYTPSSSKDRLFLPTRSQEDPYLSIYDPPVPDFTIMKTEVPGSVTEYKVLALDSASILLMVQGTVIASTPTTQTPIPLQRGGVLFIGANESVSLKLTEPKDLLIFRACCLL
row,SMILES,inhibition
1,CCOc1cc(-c2conc2N)cc(OCC)c1OCC,4.6%
2,COc1cc(CN2CCCC(C(=O)c3ccc4c5c(cccc35)CC4)C2)cc(OC)c1O (configuration not stated),74.7% (active)
3,COc1ccccc1/C=C/C1=NC(=C\C=C/c2ccccc2)/C(=O)O1,0.5%
4,Cc1ccc(NC(=S)N2CCCN(Cc3ccc(F)cc3)C2)c(C)c1,-3.7%
5,C=CC[n+]1c(/C=C2\C=Cc3cc(C)ccc3N2CC)ccc2ccccc21,9%
6,COC(=O)c1ccc2c(c1)NC1=C(C(=O)CC(C)(C)C1)C(c1ccncc1)N2 (configuration not stated),61.3% (active)
7,CC(C)CC(=O)NC(c1ccccc1Cl)c1c(O)ccc2ccccc12 (configuration not stated),6.9%
8,C=CCn1c(SCC(=O)c2ccc(Cl)cc2)nnc1-c1ccc2c(c1)OCO2,-0.6%
9,Nc1nc(SCC(=O)Nc2cc(S(=O)(=O)N3CCOCC3)ccc2Cl)n[nH]1,-10.9%
10,CC(=O)Nc1ccc(OCC(O)CN2CCN(c3cc(Cl)ccc3C)CC2)cc1 (configuration not stated),-2%
11,CCn1c(SCC(=O)NCc2ccccc2)nc2c(c1=O)SC(C)C2 (configuration not stated),2.5%
12,CCOC(=O)Cc1csc(NC(=O)CSc2nnc(Cc3csc(N)n3)n2C)n1,14.4%
13,CCOC(=O)c1c(C)[nH]c(C)c1C(=O)COC(=O)c1ccc(Cl)c(S(N)(=O)=O)c1,-8.6%
14,O=C1CCCC2=C1C(c1cccc(O)c1)c1c(ccc3ncccc13)N2 (configuration not stated),35.4%
15,CCC(=O)NC(c1ccc(C)cc1)c1cc([N+](=O)[O-])c2cccnc2c1O (configuration not stated),54.5% (active)
16,Cc1cccc(/C=N/NC(=O)C(C)Nc2cccc3ccccc23)n1 (configuration not stated),-72.3%
17,CC1=NOC(=O)/C1=C/c1ccc(-c2ccc(Cl)cc2)o1,13.4%
18,CN(C)C(=S)Nc1ccc2ccccc2c1,3.2%
19,CC1CCc2c(sc(NC(=O)CSc3nnc(-c4ccccc4)o3)c2C#N)C1 (configuration not stated),57.2% (active)
20,Cc1cc2nc(CS(=O)(=O)c3ccccc3)cc(=O)n2[nH]1,0.1%
21,Cc1c(Cl)c([N+](=O)[O-])nn1CC(=O)Nc1ccc2c(c1)OCO2,-4.5%
22,CCC(C(=O)OCC(=O)Nc1ccc(OC)cc1OC)c1ccccc1 (configuration not stated),10.5%
23,CC1(C)Oc2cc(N)c([N+](=O)[O-])cc2O1,28.1%

row,SMILES,inhibition
1,CC(=O)C1=C(C)OC(N)=C(C#N)C1c1ccco1 (configuration not stated),10.4%
2,O=S(=O)(/N=C(/c1ccccc1)N1CCCCC1)c1ccccc1,7.7%
3,CCOC(=O)C1CCN(C(=O)c2c(C)oc3c2C(=O)c2ccccc2C3=O)CC1,55.2% (active)
4,COc1ccc(C(=O)/C=C(\C)Nc2ccc3c(c2)OCO3)cc1,33.7%
5,O=c1c2ccccc2sn1-c1cc(S(=O)(=O)N2CCOCC2)ccc1N1CCOCC1,96.3% (active)
6,COc1cccc(N=Cc2ccc(O)cc2O)c1,52.5% (active)
7,COC(=O)c1ccc(/C=N/NC(=O)CNc2cccc(C)c2)cc1,9.8%
8,CCCCSc1cnn(-c2ccccc2)c(=O)c1SCCCC,5.9%
9,Cc1[nH][nH]c(=O)c1C(c1cc([N+](=O)[O-])ccc1O)c1c(C)[nH][nH]c1=O,31.8%
10,CCc1ccc2c(c1)c1nc(C)sc1n2CC(=O)OC,5.8%
11,CC1CCCN(C(C(=O)NC2CCCCC2)c2cc3c(cc2[N+](=O)[O-])OCO3)C1 (configuration not stated),41.4%
12,O=C(CSc1nnc(-c2cccs2)n1-c1ccccc1)c1ccc2c(c1)OCCO2,6.2%
13,COc1cc(Br)c(S(=O)(=O)Nc2c(C)n(C)n(-c3ccccc3)c2=O)cc1OC,-1.6%
14,CCc1ccc(NC(=O)CC2C(=O)Nc3c2c(=O)n(C)c(=O)n3C)cc1 (configuration not stated),2.9%
15,CCN(Cc1ccccc1)S(=O)(=O)c1cc(C(=O)c2c(N)n(C)c(=O)n(C)c2=O)ccc1OC,0.7%
16,O=C(c1ccc(C(=O)N2CCOCC2)s1)N1CCOCC1,-3.8%
17,O=C(NCc1ccc(/C=c2\sc3n(c2=O)CCN=3)o1)C(=O)Nc1ccccc1,50.9% (active)
18,COc1cc(C(=O)Oc2c(CN3CCOCC3)cc(Cl)c3cccnc23)cc(OC)c1OC,35.9%
19,COc1cc(CN2CCN(Cc3ccc(C)cc3)C(CCO)C2)ccc1O (configuration not stated),14.3%
20,Nc1ccccc1N=c1ssnc1Cl,38.1%
21,Cc1cc(CNC(=O)COc2ccccc2F)c2ccccc2n1,-0.4%
22,O=C(CSc1nnc(COc2ccccc2)n1Cc1ccco1)NCc1ccco1,2.2%
23,CC(C)C(=O)NC(c1ccccc1)c1cc([N+](=O)[O-])c2cccnc2c1O (configuration not stated),60.9% (active)

row,SMILES,inhibition
1,Cc1ccccc1-n1c(-c2ccncc2)n[nH]c1=S,-11.7%
2,Cc1cccc(C)c1NS(=O)(=O)c1ccc2c(c1)C(=O)c1ccccc1C2=O,21%
3,CC(C)C(c1nnnn1Cc1ccc(F)cc1)N1CCSCC1 (configuration not stated),4.6%
4,O=S(=O)(Nc1nc2ccccc2nc1Cl)c1ccc(Cl)cc1,-2.7%
5,CC1(C)CC(=O)/C(=C(\O)c2ccccc2)C(=NCCc2ccccc2)C1,-2.6%
6,COc1ccc(CC(=O)NCc2n[nH]c(=S)n2-c2ccccc2)cc1,-0.6%
7,COn1c(C)c(C(C)=O)c2c3nonc3ccc21,58% (active)
8,CCC(=O)NC(/C=C/c1ccccc1)c1cc([N+](=O)[O-])c2cccnc2c1O (configuration not stated),46.8%
9,COc1cc(O)c(C(C)=O)cc1OC,-17%
10,Cc1ccc(C(C)C)c(OC(=O)/C=C/c2ccccc2)c1,6.5%
11,C=CCn1c(NC(=O)c2ccco2)c(S(=O)(=O)c2ccccc2)c2nc3ccccc3nc21,34.3%
12,Cc1ccc(S(=O)(=O)ON=C2CCN(S(=O)(=O)c3ccccc3)CC2)cc1,-1%
13,O=C1c2ccccc2C(Nc2ccc3c(c2)OCO3)N1Cc1ccco1 (configuration not stated),57.7% (active)
14,Nc1cc2c(cc1[N+](=O)[O-])OCCOCCOCCO2,19.7%
15,O=S(=O)(NC1CC2CCC1C2)c1ccc2c(c1)OCCO2 (configuration not stated),3.1%
16,Cc1ccc(S(=O)(=O)/N=C2\C(=O)c3ccccc3C([O-])=C2n2cc[n+](CCC(C)C)c2)cc1,50.4% (active)
17,CC(C)N1C(=O)CC(Nc2cccc3cccc(N)c23)C1=O (configuration not stated),64.5% (active)
18,COc1cc(/C=N/NC(=O)C(Cc2c[nH]c3ccccc23)NC(=O)OCC(C)C)cc([N+](=O)[O-])c1OCc1ccccc1 (configuration not stated),53.6% (active)
19,CN(N)c1ccc2c(C(F)(F)F)cc(C(F)(F)F)nc2n1,-11.3%
20,Cc1ccc(/C=C/C(=O)NCc2cccs2)cc1,-6.3%
21,Cc1ccccc1NC(=O)C1CCCN(S(=O)(=O)c2c(C)noc2C)C1 (configuration not stated),-2.1%
